Where “and” joins values, the source holds several entries; their conditions need not be identical. Equal values may be shown once. The campaign covered roughly 5,500 compounds. About 2,000 (36%) were called active. Another 18% or so got no clear call; they are omitted. Rule as the data show it: active = normalized growth mostly below about 0.91 (no sharp cut-off); inconclusive = no clear call, values can overlap the other calls; inactive = mostly above about 0.92. The list shows a part of the results.
Assay: chemical genetic growth profiling, strain panel (AID 1159580);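 also: tested at 20 µM; growth read once vehicle control cultures reached saturation at 30 °C; 1 = growth at the plate median or of vehicle wells; lower values mean less growth of the strain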
Conditions: S. cerevisiae deletion strains, growth OD

Measured: normalized growth

CC(=O)Nc1ccc(OC(=O)c2ccccc2O)cc1
active: locus YBR009C, strain hhf1, stronger effect = lower value 0.862 | locus YBR021W, strain FUR4, stronger effect = lower value 0.807 | locus YBR023C, strain chs3, stronger effect = lower value 0.908 | locus YCL011C, strain gbp2, stronger effect = lower value 0.87 | locus YCL016C, strain dcc1, stronger effect = lower value 0.91 | locus YCL061C, strain MRC1, stronger effect = lower value 0.917 | locus YCL069W, strain vba3, stronger effect = lower value 0.908 | locus YDL134C, strain PPH21, stronger effect = lower value 0.878 | locus YDR159W, strain sac3, stronger effect = lower value 0.842 | locus YDR195W, strain ref2 1.15 [resistant] | locus YDR392W, strain spt3, stronger effect = lower value 0.712 | locus YDR502C, strain sam2, stronger effect = lower value 0.913 | locus YER155C, strain BEM2 (second series), stronger effect = lower value 0.765 | locus YER167W, strain BCK2, stronger effect = lower value 0.873 | locus YGL240W, strain doc1, stronger effect = lower value 0.882 | locus YGL253W, strain hxk2, stronger effect = lower value 0.879 | locus YGR078C, strain PAC10, stronger effect = lower value 0.848 | locus YGR135W, strain pre9, stronger effect = lower value 0.847 | locus YGR252W, strain gcn5, stronger effect = lower value 0.608 | locus YHR142W, strain chs7, stronger effect = lower value 0.803 | locus YJL164C, strain tpk1, stronger effect = lower value 0.897 | locus YJR043C, strain POL32, stronger effect = lower value 0.754
0.738 (active) and 0.924 (inactive): locus YJL095W, strain BCK1, stronger effect = lower value
inactive: locus YAL021C, strain ccr4, stronger effect = lower value 1 | locus YAL026C, strain drs2, stronger effect = lower value 0.949 | locus YAL030W, strain snc1, stronger effect = lower value 0.994 | locus YBL061C, strain skt5, stronger effect = lower value 0.972 | locus YBR171W, strain sec66, stronger effect = lower value 0.992 | locus YBR229C, strain ROT2, stronger effect = lower value 0.98 | locus YBR231C, strain swc5, stronger effect = lower value 0.992 | locus YBR279W, strain paf1, stronger effect = lower value 0.939 | locus YCL029C, strain bik1, stronger effect = lower value 0.954 | locus YCR088W, strain abp1, stronger effect = lower value 0.929 | locus YDL005C, strain med2, stronger effect = lower value 0.996 | locus YDL035C, strain GPR1, stronger effect = lower value 0.911 | locus YDL040C, strain nat1, stronger effect = lower value 0.99 | locus YDL074C, strain BRE1, stronger effect = lower value 0.788 | locus YDL101C, strain DUN1, stronger effect = lower value 0.947 | locus YDL185W, strain tfp1, stronger effect = lower value 0.954 | locus YDL192W, strain arf1, stronger effect = lower value 0.967 | locus YDR001C, strain nth1, stronger effect = lower value 0.959 | locus YDR069C, strain doa4, stronger effect = lower value 0.999 | locus YDR101C, strain arx1, stronger effect = lower value 0.937 | locus YDR137W, strain rgp1, stronger effect = lower value 0.958 | locus YDR162C, strain NBP2, stronger effect = lower value 0.943 | locus YDR297W, strain sur2, stronger effect = lower value 0.977 | locus YDR318W, strain mcm21, stronger effect = lower value 0.93 | locus YDR334W, strain swr1, stronger effect = lower value 0.962 | locus YDR335W, strain msn5, stronger effect = lower value 0.977 | locus YDR388W, stronger effect = lower value 0.944 | locus YEL003W, strain gim4, stronger effect = lower value 0.978 | locus YEL037C, strain rad23, stronger effect = lower value 0.968 | locus YEL061C, strain CIN8 (second series), stronger effect = lower value 0.971 | locus YEL061C, strain CIN8, stronger effect = lower value 0.98 | locus YER015W, strain faa2, stronger effect = lower value 0.934 | locus YER016W, strain bim1, stronger effect = lower value 0.933 | locus YER110C, stronger effect = lower value 0.951 | locus YER111C, strain swi4, stronger effect = lower value 0.991 | locus YER155C, strain BEM2, stronger effect = lower value 0.945 | locus YFR010W, strain ubp6, stronger effect = lower value 0.944 | locus YGL078C, strain dbp3, stronger effect = lower value 0.97 | locus YGL086W, strain mad1, stronger effect = lower value 0.935 | locus YGL167C, strain pmr1, stronger effect = lower value 1.01 | locus YGL173C, strain kem1, stronger effect = lower value 0.959 | locus YGL227W, strain vid30, stronger effect = lower value 0.959 | locus YGL248W, strain PDE1, stronger effect = lower value 0.904 | locus YHR013C, strain ard1, stronger effect = lower value 0.915 | locus YHR027C, strain rpn1, stronger effect = lower value 0.945 | locus YHR030C, strain SLT2, stronger effect = lower value 0.968 and 0.921 | locus YHR079C, strain IRE1 (second series), stronger effect = lower value 0.927 | locus YHR079C, strain IRE1, stronger effect = lower value 0.904 | locus YHR094C, strain hxt1, stronger effect = lower value 0.954 | locus YHR129C, strain ARP1, stronger effect = lower value 0.948 | locus YHR200W, strain rpn10, stronger effect = lower value 0.934 | locus YIL066C, strain RNR3, stronger effect = lower value 0.89 | locus YIL073C, strain SPO22, stronger effect = lower value 0.854 | locus YIL125W, strain kgd1, stronger effect = lower value 0.95 | locus YIR030C, strain dcg1, stronger effect = lower value 0.933 | locus YJL092W, strain hpr5, stronger effect = lower value 0.946 | locus YJL095W, strain BCK1 (second series), stronger effect = lower value 0.96 | locus YJL115W, strain asf1, stronger effect = lower value 0.989 | locus YJL129C, strain trk1, stronger effect = lower value 0.974 | locus YJL134W, strain LCB3, stronger effect = lower value 0.985 | locus YJL154C, strain vps35, stronger effect = lower value 0.985 | locus YJL166W, strain qcr8, stronger effect = lower value 0.952 | locus YJL168C, strain set2, stronger effect = lower value 0.958 | locus YJL187C, strain SWE1 (second series), stronger effect = lower value 0.93 | locus YJL187C, strain SWE1, stronger effect = lower value 0.985
